# Results: the supplement of paper PMC9135407
# Where “and” joins values, the source holds several entries; their conditions need not be identical. Identical values can stand only once. Counter-ions that a name gives are not always drawn. Out of some 5,800 compounds screened, about 620 (11%) showed activity. This excerpt belongs to a sample that is enriched for actives. Values without a mark were called inactive.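 Rule for the calls: active = score above a cut-off or among the top three wells of a plate; in these data no inactive exceeds 0.85.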
# System: primary human hepatic stellate cells (donor 1)
# Assay: scaled lipid accumulation score (0 = DMSO-like, 1 = nortriptyline-like); higher = stronger HSC inactivation (lipid re-accumulation), active = hit call of the paper
# Conditions: 48 h
# [1] = library stock concentration: 1 mM
# [2] = library stock concentration: 3.33 mM
# [3] = library stock concentration: 10 mM
# [4] = library stock concentration: 80 uM
# [5] = library stock concentration: 400 uM
# [6] = library stock concentration: 2 mM
smiles,measurement,setting,value
CC(=O)OCOC(c1cc([N+](=O)[O-])ccc1Oc1ccc(Br)cc1)P(=O)(OCOC(C)=O)OCOC(C)=O (stereo unspecified),scaled lipid accumulation score,library stock concentration: 8.1 mM,0.887 (active)
CS(=O)(=O)Nc1ccc([N+](=O)[O-])cc1Oc1ccccc1 [Nimesulide],scaled lipid accumulation score,,0.061
same,scaled lipid accumulation score,[1],≤ 0
same,scaled lipid accumulation score,[2],≤ 0
same,scaled lipid accumulation score,library stock concentration: 16.2 mM,0.012
CC(=O)OCOC(c1ccc2ccccc2c1)P(=O)(OCOC(C)=O)OCOC(C)=O (stereo unspecified),scaled lipid accumulation score,library stock concentration: 11 mM,0.031
Cn1cc(C(F)(F)F)nc1-c1ccc(OCC(O)CNCCOc2ccc(O)c(C(N)=O)c2)cc1 (stereo unspecified),scaled lipid accumulation score,[3],0.731
COc1cc2ncnc(Sc3nnc(C)s3)c2cc1OC [listing 1 of 2 here],scaled lipid accumulation score,[2],≤ -0.009
COc1cc2ncnc(Nc3cc(Br)c(O)c(Br)c3)c2cc1OC,scaled lipid accumulation score,[4],≤ 0
same,scaled lipid accumulation score,[5],≤ 0
same,scaled lipid accumulation score,[6],≤ 0
same,scaled lipid accumulation score,[3],0.04
COc1cc2ncnc(Sc3nnc(C)s3)c2cc1OC [listing 2 of 2 here],scaled lipid accumulation score,[3],0.919 (active)
C=CC(=O)Nc1cc(NC(=O)c2ccc(C)c(NC(=O)c3ccno3)c2)cc(C(F)(F)F)c1,scaled lipid accumulation score,[4],≤ 0
same,scaled lipid accumulation score,[5],≤ 0
same,scaled lipid accumulation score,[6],≤ 0
same,scaled lipid accumulation score,[3],0.311
Nc1ncnc2nc(-c3ccc(N4CCOCC4)nc3)cc(-c3cccc(Br)c3)c12 [listing 1 of 2 here],scaled lipid accumulation score,[3],0.982 (active)
Nc1ccc(-c2cccc3c(=O)cc(N4CCOCC4)oc23)cc1,scaled lipid accumulation score,[3],≤ -0.001
Nc1ncnc2nc(-c3ccc(N4CCOCC4)nc3)cc(-c3cccc(Br)c3)c12 [ABT 702 dihydrochloride],scaled lipid accumulation score,[3],0.275
Nc1ncnc2nc(-c3ccc(N4CCOCC4)nc3)cc(-c3cccc(Br)c3)c12 [listing 2 of 2 here],scaled lipid accumulation score,[4],≤ -0.001
same,scaled lipid accumulation score,[5],0.008
same,scaled lipid accumulation score,[6],≤ -0.001
O=C(CCBr)N1CCN(C(=O)CCBr)CC1 [Pipobroman],scaled lipid accumulation score,[3],≤ -0.027
S=C=Nc1cccc(NC(=S)NCCCCNC(=S)Nc2cccc(N=C=S)c2)c1,scaled lipid accumulation score,[2],0.004
same,scaled lipid accumulation score,[3],0.023
CCNC(=O)c1noc(-c2cc(C(C)C)c(O)cc2O)c1-c1ccc(CN2CCOCC2)cc1 [listing 1 of 2 here],scaled lipid accumulation score,[2],0.91 (active)
CCNC(=O)c1noc(-c2cc(C(C)C)c(O)cc2O)c1-c1ccc(CN2CCOCC2)cc1 [listing 2 of 2 here],scaled lipid accumulation score,[4],0.702
same,scaled lipid accumulation score,[5],0.802
same,scaled lipid accumulation score,[6],0.808
same,scaled lipid accumulation score,[3],0.831 and 0.776
CCNC(=O)c1noc(-c2cc(Cl)c(O)cc2O)c1-c1ccc(OC)cc1,scaled lipid accumulation score,[2],0.783
same,scaled lipid accumulation score,[3],0.741
CN(C)[C@@H]1CCc2[nH]c3ccc(NC(=O)c4ccc(F)cc4)cc3c2C1.Cl,scaled lipid accumulation score,[3],1.37 (active)
CN(C1CCc2c(c3ccccc3n2CC(=O)O)C1)S(=O)(=O)c1ccc(F)cc1 (stereo unspecified),scaled lipid accumulation score,[1],0.083
CN(C)CC(=O)Nc1ccc2[nH]c(=O)c3ccccc3c2c1,scaled lipid accumulation score,[2],≤ 0 and ≤ -0.009
same,scaled lipid accumulation score,[3],0.59 and 0.025
CCCCCCCCCCCCCCCC(O)C(N)CO (racemic) [DL-Dihydrosphingosine],scaled lipid accumulation score,[1],≤ -0.021
NC(=O)c1cnc(N[C@@H]2CCCC[C@@H]2N)nc1Nc1cccc(-n2nccn2)c1,scaled lipid accumulation score,[4],≤ 0
same,scaled lipid accumulation score,[5],0.015
same,scaled lipid accumulation score,[6],0.218
same,scaled lipid accumulation score,[2],0.214
same,scaled lipid accumulation score,[3],0.215 and 0.449
Cc1cc(O)cc(C)c1Cl [Chloroxylenol],scaled lipid accumulation score,[3],≤ 0
C[C@H]1c2cccc(O)c2C(O)=C2C(=O)[C@]3(O)C(O)=C(C(N)=O)C(=O)[C@@H](N(C)C)[C@@H]3[C@@H](O)[C@@H]21 [Doxycycline Hyclate],scaled lipid accumulation score,[2],≤ 0
same,scaled lipid accumulation score,[3],≤ -0.001
CC(C)OC(=O)CCC/C=C\C[C@@H]1[C@@H](/C=C/[C@@H](O)CCc2ccccc2)[C@H](O)C[C@@H]1O [17-phenyl trinor Prostaglandin F2.alpha. isopropyl ester],scaled lipid accumulation score,[1],≤ 0
CC(C)Nc1ncccn1,scaled lipid accumulation score,[3],≤ 0
C(=C\c1ccccc1)/CN1CCN(C(c2ccccc2)c2ccccc2)CC1 [Cinnarazine],scaled lipid accumulation score,library stock concentration: 5.4 mM,0.328
same,scaled lipid accumulation score,[3],0.423
COc1ccc(-c2cc(C(F)F)nn2-c2ccc(S(N)(=O)=O)cc2)cc1F [Deracoxib],scaled lipid accumulation score,library stock concentration: 5 mM,≤ 0
CCCCC/C=C\C/C=C\C/C=C\CCCCC(=O)OC [.gamma.-Linolenic Acid methyl ester],scaled lipid accumulation score,[1],≤ 0
O=C(O)CCCCCC[C@@H]1[C@@H](CC[C@@H](O)CCc2cccc(C(F)(F)F)c2)[C@H](O)C[C@@H]1O,scaled lipid accumulation score,[1],≤ 0
"CCCCC(C)(C)[C@H](O)/C=C/[C@H]1[C@H](O)CC(=O)[C@@H]1CC(=O)CCCCC(=O)O [16,16-dimethyl-6-keto Prostaglandin E1]",scaled lipid accumulation score,[1],≤ 0
CC[C@]1(O)C[C@@H]2CN(CCc3c([nH]c4ccccc34)[C@@](C(=O)OC)(c3cc4c(cc3OC)N(C=O)[C@H]3[C@@](O)(C(=O)OC)[C@H](OC(C)=O)[C@]5(CC)C=CCN6CC[C@]43[C@@H]65)C2)C1.O=S(=O)(O)O,scaled lipid accumulation score,[3],1.47 (active)
CC[C@]1(O)C[C@H]2CN(CCc3c([nH]c4ccccc34)[C@@](C(=O)OC)(c3cc4c(cc3OC)N(C=O)[C@H]3[C@@](O)(C(=O)OC)[C@H](OC(C)=O)[C@]5(CC)C=CCN6CC[C@]43[C@@H]65)C2)C1 [Vincristine],scaled lipid accumulation score,[2],0.004
same,scaled lipid accumulation score,[3],0.512
CCC1(O)CC2CN(CCc3c([nH]c4ccccc34)[C@@](C(=O)OC)(c3cc4c(cc3OC)N(C=O)C3[C@]45CCN4CC=C[C@@](CC)([C@@H](OC(C)=O)[C@]3(O)C(=O)OC)[C@H]45)C2)C1.O=S(=O)(O)O (stereo partly specified) [Vincristine sulfate],scaled lipid accumulation score,[3],0.897 (active)
CC[C@]1(O)C[C@H]2CN(CCc3c([nH]c4ccccc34)[C@@](C(=O)OC)(c3cc4c(cc3OC)N(C=O)[C@H]3[C@@](O)(C(=O)OC)[C@H](OC(C)=O)[C@]5(CC)C=CCN6CC[C@]43[C@@H]65)C2)C1.O=S(=O)(O)O [Vincristine sulfate],scaled lipid accumulation score,[3],1.36 (active)
"Cn1nc2c3c(cccc31)C(=O)c1ccccc1-2 [JNK Inhibitor, Negative Control]",scaled lipid accumulation score,[2],≤ 0
Cc1ccc2nc(NC(=O)CSc3nc4c(c(=O)n3-c3ccccc3)SCC4)sc2c1,scaled lipid accumulation score,[2],≤ 0
same,scaled lipid accumulation score,[3],0.76
COc1ccc(CNc2nc(N(CCO)CCO)nc3c2ncn3C(C)C)cc1 [Cdk2 Inhibitor III],scaled lipid accumulation score,[2],0.067
CCCCCCCC/C=C\CCCCCCCCCCCCCC(=O)NCCS(=O)(=O)O [N-Nervonoyl Taurine],scaled lipid accumulation score,[1],0.028
CCCCC[C@H](O)/C=C/[C@H]1CC[C@@H](O)[C@@H]1CCCCCCC(=O)O [11-deoxy Prostaglandin F1.beta.],scaled lipid accumulation score,[1],≤ 0
CCCCCCCCCC(=O)CC(=O)N[C@H]1CCOC1=O [N-3-oxo-dodecanoyl-L-Homoserine lactone],scaled lipid accumulation score,[1],0.017
COc1cc2ncc(-c3ccccc3)nc2cc1OC,scaled lipid accumulation score,[2],≤ 0
same,scaled lipid accumulation score,library stock concentration: 18.8 mM,0.096
COc1cc2ncc(-c3ccccc3)nc2cc1OC [Tyrphostin AG 1296],scaled lipid accumulation score,[2],≤ -0.009
same,scaled lipid accumulation score,[3],≤ 0
COc1cc2c(cc1OC)-c1cc3nc4ccccc4nc3n1C(C)(C)C2,scaled lipid accumulation score,[3],0.923 (active)
CN(CCO)CC(O)Cn1cnc2c1c(=O)n(C)c(=O)n2C (stereo unspecified),scaled lipid accumulation score,[3],≤ 0
CCC1=C[C@@H]2CN(C1)Cc1c([nH]c3ccccc13)[C@@](C(=O)OC)(c1cc3c(cc1OC)N(C)[C@H]1[C@@](O)(C(=O)OC)[C@H](OC(C)=O)[C@]4(CC)C=CCN5CC[C@]31[C@@H]54)C2 [Vinorelbine],scaled lipid accumulation score,library stock concentration: 2.6 mM,0.75
c1([C@]2(C(=O)OC)c3c(c4c(cccc4)[nH]3)CN(CC5C2)CC(CC)=C5)cc6c(N(C)[C@]7([H])[C@]6(CC8)[C@]([H])(N89)[C@@](CC)(C=CC9)[C@@H](OC(=O)C)[C@]7(O)C(=O)OC)cc1OC.C(=O)(O)[C@H](O)[C@@H](O)C(=O)O.C(=O)(O)[C@H](O) (stereo partly specified) [Vinorelbine Tartrate],scaled lipid accumulation score,[2],1.26 (active)
same,scaled lipid accumulation score,[3],0.863 (active)
CCC1=C[C@H]2CN(C1)Cc1c([nH]c3ccccc13)[C@@](C(=O)OC)(c1cc3c(cc1OC)N(C)[C@H]1[C@@](O)(C(=O)OC)[C@H](OC(C)=O)[C@]4(CC)C=CCN5CC[C@]31[C@@H]54)C2.O=C(O)C(O)C(O)C(=O)O,scaled lipid accumulation score,[3],1.52 (active)
COc1ccc2c(c1)c(CC(=O)O)c(C)n2Cc1ccc(Cl)cc1 [1-(4-Chlorobenzyl)-5-methoxy-2-methylindole-3-acetic acid],scaled lipid accumulation score,[3],0.078
Nc1ccccc1S(N)(=O)=O [2-Aminobenzenesulfonamide],scaled lipid accumulation score,,≤ 0
NS(=O)(=O)C#Cc1ccccc1 [Pifithrin-mu],scaled lipid accumulation score,[3],1.02 (active)
Cc1cccc(C#Cc2ccccc2)n1,scaled lipid accumulation score,[2],≤ 0
same,scaled lipid accumulation score,[3],0.052
Cc1cccc(C#Cc2ccccc2)n1 [6-Methyl-2-(phenylethynyl)pyridine hydrochloride],scaled lipid accumulation score,[3],≤ -0.034
Cc1cccc(C#Cc2ccccc2)n1 [MPEP hydrochloride],scaled lipid accumulation score,[3],0.053
NS(=O)(=O)C#Cc1ccccc1 [Pifithrin->m],scaled lipid accumulation score,[3],1.46 (active)
FC(F)(F)c1ccc(/C=C\c2cc(Cl)cc(Cl)c2)cc1,scaled lipid accumulation score,[1],≤ 0
CCCCC/C=C\C/C=C\C/C=C\C/C=C\CCCC(=O)C(F)(F)F [Arachidonyl Trifluoromethyl Ketone],scaled lipid accumulation score,[1],≤ 0
